# CHO-K1 Ca PAM: nonselective activator or artifact in parental CHO-K1 calcium assay; ATP EC20, Fluo-8 calcium fluorescence; 0% at ATP EC20, 100% at ATP max; activation, % at 3 µM; hit rate 0.02% among 360,000; AID 602247;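 active means activation above the run cutoff, the mean activation of all test compounds plus 3 SD, cut at about 40% in these data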;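 further: peak over basal fluorescence ratio in a 140 s read after ATP addition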
# CHRM1 antagonist: antagonists of human M1 muscarinic receptor | P11229 | CHO-K1 hM1, Fluo-8 calcium fluorescence, ACh EC80 antagonist | inhibition, % at 3 µM | hit rate 1.3% among 360,000;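 active means percent inhibition above its own plate's cutoff, namely the mean of that plate's compound wells plus 3 SD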;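 further: peak over basal fluorescence ratio during 140 s after agonist addition; 0% = ACh EC80 plus DMSO and 100% = DMSO alone without agonist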
# Target sequence (P11229 whole entry, looked up): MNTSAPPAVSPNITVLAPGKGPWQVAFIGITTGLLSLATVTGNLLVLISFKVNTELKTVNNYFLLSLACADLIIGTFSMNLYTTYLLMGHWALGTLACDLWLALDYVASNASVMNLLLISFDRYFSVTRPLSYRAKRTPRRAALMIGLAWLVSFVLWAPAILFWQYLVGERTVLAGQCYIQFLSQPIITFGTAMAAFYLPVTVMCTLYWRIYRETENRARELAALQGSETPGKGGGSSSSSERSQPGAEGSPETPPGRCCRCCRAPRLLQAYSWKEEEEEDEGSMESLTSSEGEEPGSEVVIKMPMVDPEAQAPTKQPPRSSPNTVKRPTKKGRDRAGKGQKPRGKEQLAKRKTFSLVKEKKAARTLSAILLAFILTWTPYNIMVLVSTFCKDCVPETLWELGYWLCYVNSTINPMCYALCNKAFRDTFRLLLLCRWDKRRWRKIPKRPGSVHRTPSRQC
# M1 PAM: human CHRM1 positive allosteric modulation; P11229; activation, % at 3 µM; CHO-K1 hM1, Fluo-8 calcium fluorescence, ACh EC20; 0% = ACh EC20, 100% = maximal ACh; hit rate 0.088% among 360,000; AID 588819; in the data active means activation above about 19%, passing the limit was not always enough
# M1 ag: activates human CHRM1 receptor; P11229; CHO-K1 hM1, Fluo-8 calcium fluorescence, agonist mode; 0% DMSO, 100% acetylcholine EC100; activation, % at 3 µM; hit rate 0.33% among 360,000;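 active means activation above the run's mean compound activation plus 3 SD, cut at about 16% in these data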;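 further: peak over basal fluorescence ratio within a 140 s kinetic read after compound addition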
# M1 ag parental: M1 agonist counterscreen hit in parental CHO-K1 cells | hit rate 0.48% among 360,000 | AID 602248 | Fluo-8 calcium fluorescence; scaled to maximal ATP response, vehicle zero | activation, % at 3 µM; in the data active means activation above about 15%;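 further: untransfected CHO-K1 host cells lacking M1 receptor as counterscreen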
# CHO-K1 Ca antag: M1 antagonist counterscreen hit in parental CHO-K1 cells | ATP-induced calcium, Fluo-8 fluorescence | inhibition, % at 3 µM | hit rate 0.6% among 360,000;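 active means inhibition above a per-plate cutoff, the plate's mean sample inhibition plus 3 SD, cut at about 24% in these data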;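 further: 0% = DMSO plus EC80 ATP and 100% = DMSO alone without ATP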
# Active calls of the source: *; nt = not tested or not shown; + = active, no number. Only some compounds are listed: those with a hit (about 2.3% of all), similar ones and a draw of the others.
SMILES,CHO-K1 Ca PAM,CHRM1 antagonist,M1 PAM,M1 ag,M1 ag parental,CHO-K1 Ca antag
CS(=O)(=O)N1CCN(c2ccccc2NC(=S)NC(=O)c2ccccc2[N+](=O)[O-])CC1,1.2,28.8*,-24.5,-1.4,6.6,6.7
O=[N+]([O-])c1ccc(C2=NN(c3ccccc3)C(c3ccco3)C2)cc1 (stereo not drawn),-16.5,71.0*,-21.8,77.7*,71.2*,58.9*
O=c1[nH]c2cc3ccccc3cc2nc1-c1nnnn1C1CCCC1,22.7,nt,nt,nt,4.0,-8.8
CN(c1ccccc1)S(=O)(=O)c1cccc(NC(=O)c2ccncc2)c1,-1.4,23.3,-11.1,3.2,15.2*,4.0
O=C(Nc1ccc(O)c(-c2nc3ccccc3s2)c1)C1=COCCO1,15.6,78.8*,-22.1,-8.5,3.2,-9.4
C=CCOC(=O)C1=C(C)OC(N)=C(C#N)C1c1ccccc1F (stereo not drawn),-7.2,-4.9,4.6,-5.5,-0.7,-9.8
COCCCNCCCCOc1ccc(OCc2ccccc2)cc1,0.6,5.1,-3.6,-7.7,5.3,4.7
COc1ccccc1C(CNC(=O)c1cccc(S(=O)(=O)N2CCCc3ccccc32)c1)N(C)C (stereo not drawn),-10.1,100.6*,-31.4,-8.6,1.4,-2.9
O=C(CCn1cccc1)NCc1ccc2c(c1)OCO2,-4.8,0.0,4.7,1.2,-0.2,27.3*
CC1Cc2ccccc2N1C(=O)CSc1nc2c(c(=O)n(C)c(=O)n2C)n1Cc1ccccc1 (stereo not drawn),5.5,41.0*,-17.7,-3.1,5.1,1.4
C[C@@H]1CN([C@@H](C)CO)C(=O)CCCn2nncc2CO[C@@H]1CN(C)S(=O)(=O)c1ccc(Oc2ccccc2)nc1,1.1,-16.9,3.7,-9.8,-0.1,7.7
O=C(N/N=C/c1ccc(O)cc1)c1ccc(COc2cc(Cl)ccc2Cl)o1,19.8,-0.2,-0.3,35.7*,15.5*,13.9
CCOC(=O)C1CCN(CC(C)(C)NS(=O)(=O)c2ccc(C)cc2)CC1,4.3,-26.5,27.5*,-11.9,1.8,-14.8
N#CN(CC(N)=O)c1nc(N2CCCCC2)nc(N2CCCCC2)n1,-9.2,13.3,-10.9,-1.9,0.2,27.6*
OC(c1ccccn1)C1CCN(Cc2nc(C(c3ccccc3)c3ccccc3)no2)CC1 (stereo not drawn),13.2,-8.1,4.3,-11.8,1.1,-5.4
COCCn1c(N)c(N(Cc2ccccc2)C(=O)C(C)Oc2ccc(Br)cc2)c(=O)[nH]c1=O (stereo not drawn),-2.3,-16.9,4.5,1.1,-0.1,-1.8
CCC1=NN2C(=N)/C(=C/c3cc(C)n(Cc4ccccc4)c3C)C(=O)N=C2S1,-13.0,-3.3,-18.6,19.9*,20.5*,-4.9
CC(=O)c1ccc(OCCCN2CCCCC2)cc1,10.1,14.2,-19.7,-6.7,-0.2,-8.8
O=C(NCCCN1CCN(Cc2ccccc2)CC1)C1CCN(c2nnc(-n3cccc3)s2)CC1,8.6,43.7*,-20.6,-4.2,1.1,-4.4
CC(C)c1c(C(=O)N/N=C/c2ccsc2)nnn1-c1nonc1N,14.4,17.4,-6.9,27.8*,22.3*,6.0
Cc1cc(OC(C)C(=O)NCCc2c[nH]c3ccccc23)c2c(C)cc(=O)oc2c1 (stereo not drawn),6.4,-5.4,-5.2,-4.3,3.4,-5.0
C=CCN(C(=O)CN1CCCCC1)c1nc(-c2ccccc2)cs1,13.8,25.0*,-22.6,-11.5,-0.2,-10.8
CO/N=C/c1ccc(Sc2ccccc2)c([N+](=O)[O-])c1,-6.2,-3.2,8.1,-0.1,-0.8,25.5*
CC1=CCC(C(=O)N/N=C/c2cccs2)C(c2ccc(F)cc2)C1 (stereo not drawn),47.8*,-9.5,6.5,1.1,0.5,-14.0
O=C(NCCCc1ccccc1)C1CCN(c2nnc(-n3cccc3)s2)CC1,4.6,-2.9,-0.8,-8.2,0.2,5.7
SMILES,CHO-K1 Ca PAM,CHRM1 antagonist,M1 PAM,M1 ag,M1 ag parental,CHO-K1 Ca antag
O=C(O)c1ccc2c(=O)n(-c3ccc(F)cc3)c(=S)[nH]c2c1,14.0,38.4*,22.7,-0.8,0.4,-7.3
COc1ccc(C(=O)Nc2ccccc2Cc2ccccc2)c(OC)c1,51.8*,1.9,-6.3,-5.8,0.8,-22.6
CCN=C(NCC)SC1CC(=O)N(c2ccc(F)cc2)C1=O (stereo not drawn),5.0,34.9*,-18.0,-0.3,5.7,13.8
CCOC(=O)C1(Cc2ccccc2)CCCN(Cc2ccncc2)C1 (stereo not drawn),9.6,-3.2,2.8,-3.6,0.8,-13.0
CC(=O)Nc1ccc(C(=O)N2CCOCC2c2cc(C(=O)NCc3ccccc3)no2)cc1 (stereo not drawn),27.9,-15.1,9.2,-1.1,0.7,-10.1
O=C(Nc1ccc(F)c(Cl)c1)c1cc(C2CCCCN2C(=O)c2ccc3c(c2)CCO3)on1 (stereo not drawn),-13.7,14.9,-11.0,-3.0,1.8,1.3
COc1ccc(N=Cc2oc3ccc4ccccc4c3c2O)cc1,8.7,15.9,-2.9,10.6,24.4*,8.9
CN1CCN(C2=CC3=CC(=C(C#N)C#N)CCC3CC2)CC1 (stereo not drawn),-24.9,103.0*,-27.7,896.4*,522.4*,85.2*
COCCOC(=O)N1CCCCC1c1cc(C(=O)Nc2cccc3c2CCCC3)no1 (stereo not drawn),12.2,-14.5,11.9,-6.2,0.9,-11.8
Clc1cccc2c1Sc1ccccc1CC2N1CCNCC1 (stereo not drawn),15.2,87.9*,-26.1,-9.3,5.8,6.0
CCc1nc2c(OCc3ccc(F)c(F)c3)cccn2c1N(C)C(=O)c1ccncc1,15.0,-17.5,5.7,-5.6,-0.2,-11.6
COc1cc(CN2C[C@@H](CO)O[C@@H](n3cnc4c(Nc5ccccc5)ncnc43)C2)cc(OC)c1OC,-15.4,32.9,-20.0,-0.5,5.4,33.4*
CCN(CC)S(=O)(=O)c1ccc(O)c(NC(=O)c2cc(-c3cc(OC)c(OC)c(OC)c3)nc3ccccc23)c1,-3.3,29.2*,-16.2,-2.4,2.3,-5.7
COc1ccc(CCNC(=S)N2CCC(C(=O)c3ccc(F)cc3)CC2)cc1OC,8.7,1.7,0.2,-1.0,15.4*,-3.9
CCN(CCCNc1cc2c(c(N)c1S(=O)(=O)O)C(=O)c1ccccc1C2=O)c1ccccc1,-2.8,-11.0,-3.9,-8.7,0.0,-5.8
Nc1ccc2ccc(O)cc2c1,-3.1,-10.2,6.1,-1.5,-0.1,1.8
N#CC(C#N)=C1C=C2C=C(N3CCCCCC3)CCC2CC1 (stereo not drawn),-14.4,101.7*,-32.6,+,939.4*,101.7*
CCCCn1nnnc1C(CC)N1CCN(C/C=C/c2ccccc2)CC1 (stereo not drawn),-11.1,-28.3,7.7,-5.3,1.6,9.8
COc1cc(C2SCC(=O)N2CCCN(C)C)cc(OC)c1OC (stereo not drawn),0.6,28.6*,-8.9,0.3,-0.2,2.7
COc1ccc(C(C(=O)NC2CCCC2)N(Cc2ccccc2)C(=O)CNC(=O)c2ccco2)cc1 (stereo not drawn),-3.8,9.7,1.3,1.6,1.2,32.2*
CC1CCC(C(C)C)C(OC(=O)CSc2nnc(N)s2)C1 (stereo not drawn),10.0,-8.9,2.4,-2.7,0.5,-3.2
